# Reference: article PMC11006913
# Numbering of substitutions follows the chain as printed.
# Assays:
# Test in all cases: PBM; 200 nM protein, PBS
# Conditions in all cases: dsDNA, one strand shown
# NKX2-5 [1] = molecular target: NKX2-5 (Homo sapiens, UniProt P52952 125-210, R139K)
# SIX6 [2] = molecular target: T1, SIX6 (Homo sapiens, UniProt O95475 114-200, L167I)
# T1 sequence: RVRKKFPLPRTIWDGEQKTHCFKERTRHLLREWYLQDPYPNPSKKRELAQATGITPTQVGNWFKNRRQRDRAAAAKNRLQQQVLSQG
# SIX6 [3] = molecular target: T2, SIX6 (Homo sapiens, UniProt O95475 114-200, L143V)
# T2 sequence: T1 sequence with L30V, I54L
# SIX6 [4] = molecular target: T3, SIX6 (Homo sapiens, UniProt O95475 114-200, H141N)
# T3 sequence: T1 sequence with H28N, I54L
# SIX6 [5] = molecular target: T4, SIX6 (Homo sapiens, UniProt O95475 114-200, T165P)
# T4 sequence: T1 sequence with T52P, I54L
# SIX6 [6] = molecular target: T5, SIX6 (Homo sapiens, UniProt O95475 114-200, L167M)
# T5 sequence: T1 sequence with I54M
# SIX6 [7] = molecular target: T6, SIX6 (Homo sapiens, UniProt O95475 114-200, L143M)
# T6 sequence: T1 sequence with L30M, I54L
# SIX6 [8] = molecular target: T7, SIX6 (Homo sapiens, UniProt O95475 114-200, L143I)
# T7 sequence: T1 sequence with L30I, I54L
# SIX6 [9] = molecular target: T8, SIX6 (Homo sapiens, UniProt O95475 114-200, T165G)
# T8 sequence: T1 sequence with T52G, I54L
# SIX6 [10] = molecular target: T9, SIX6 (Homo sapiens, UniProt O95475 114-200, T139Q)
# T9 sequence: T1 sequence with T26Q, I54L
# SIX6 [11] = molecular target: T10, SIX6 (Homo sapiens, UniProt O95475 114-200, T165A)
# T10 sequence: T1 sequence with T52A, I54L
# SIX6 [12] = molecular target: T11, SIX6 (Homo sapiens, UniProt O95475 114-200, L167V)
# T11 sequence: T1 sequence with I54V
# SIX6 [13] = molecular target: T12, SIX6 (Homo sapiens, UniProt O95475 114-200)
# T12 sequence: T1 sequence with I54L
# SIX6 [14] = molecular target: T13, SIX6 (Homo sapiens, UniProt O95475 114-200, T165I)
# T13 sequence: T1 sequence with T52I, I54L
# NKX2-5 [15] = molecular target: NKX2-5 (Homo sapiens, UniProt P52952 125-210)
# NKX2-4 = molecular target: T14, NKX2-4 (Homo sapiens, UniProt Q9H2Z4 175-261, T231S)
# T14 sequence: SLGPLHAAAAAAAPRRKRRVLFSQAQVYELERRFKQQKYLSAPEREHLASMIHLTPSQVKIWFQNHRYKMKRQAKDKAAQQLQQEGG
# NKX2-6 [16] = molecular target: T15, NKX2-6 (Homo sapiens, UniProt A6NCS4 118-204, R150C)
# T15 sequence: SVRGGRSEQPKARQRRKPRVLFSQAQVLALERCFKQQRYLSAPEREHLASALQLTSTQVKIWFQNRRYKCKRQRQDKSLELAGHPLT
# NKX2-6 [17] = molecular target: T16, NKX2-6 (Homo sapiens, UniProt A6NCS4 118-204)
# T16 sequence: T15 sequence with C33R
# NKX2-6 [18] = molecular target: T17, NKX2-6 (Homo sapiens, UniProt A6NCS4 118-204, F151L)
# T17 sequence: T15 sequence with C33R, F34L
# NKX3-2 [19] = molecular target: NKX3-2 (Homo sapiens, UniProt P78367 192-278, P234S)
# NKX3-2 [20] = molecular target: NKX3-2 (Homo sapiens, UniProt P78367 192-278)
# HOXC9 [21] = molecular target: HOXC9 (Homo sapiens, UniProt P31274 178-260, K195R)
# PAX4 [22] = molecular target: T18, PAX4 (Homo sapiens, UniProt O43316 9-242, R200K)
# T18 sequence: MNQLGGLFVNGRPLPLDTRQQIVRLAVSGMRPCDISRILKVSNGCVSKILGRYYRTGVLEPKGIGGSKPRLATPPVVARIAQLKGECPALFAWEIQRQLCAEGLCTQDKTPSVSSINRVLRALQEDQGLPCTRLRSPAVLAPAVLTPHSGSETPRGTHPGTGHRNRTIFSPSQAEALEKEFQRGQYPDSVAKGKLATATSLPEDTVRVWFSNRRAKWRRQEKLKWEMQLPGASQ
# PAX4 [23] = molecular target: T19, PAX4 (Homo sapiens, UniProt O43316 9-242)
# T19 sequence: T18 sequence with K192R
# HOXA2 [24] = molecular target: HOXA2 (Homo sapiens, UniProt O43364 129-215, R185T)
# HOXC9 [25] = molecular target: HOXC9 (Homo sapiens, UniProt P31274 178-260)
# MSX2 [26] = molecular target: MSX2 (Homo sapiens, UniProt P35548 130-214, R199I)
# PAX4 [27] = molecular target: T20, PAX4 (Homo sapiens, UniProt O43316 9-242, R200Q)
# T20 sequence: T18 sequence with K192Q
# HOXC9 [28] = molecular target: HOXC9 (Homo sapiens, UniProt P31274 178-260, R193K)
# HOXA2 [29] = molecular target: HOXA2 (Homo sapiens, UniProt O43364 129-215, R185K)
# PAX4 [30] = molecular target: T21, PAX4 (Homo sapiens, UniProt O43316 9-242, F177V)
# T21 sequence: T18 sequence with F169V, K192R
# MSX2 [31] = molecular target: MSX2 (Homo sapiens, UniProt P35548 130-214)
# PAX4 [32] = molecular target: T22, PAX4 (Homo sapiens, UniProt O43316 9-242, F177Y)
# T22 sequence: T18 sequence with F169Y, K192R
# VAX1 [33] = molecular target: VAX1 (Homo sapiens, UniProt Q5SQQ9 86-172)
# HOXC9 [34] = molecular target: HOXC9 (Homo sapiens, UniProt P31274 178-260, R222W)
# MSX2 [35] = molecular target: MSX2 (Homo sapiens, UniProt P35548 130-214, F161Y)
# VAX1 [36] = molecular target: VAX1 (Homo sapiens, UniProt Q5SQQ9 86-172, T142I)
# PAX4 [37] = molecular target: T23, PAX4 (Homo sapiens, UniProt O43316 9-242, R227W)
# T23 sequence: T18 sequence with K192R, R219W
# HOXA2 [38] = molecular target: HOXA2 (Homo sapiens, UniProt O43364 129-215, Y150S)
# HOXA2 [39] = molecular target: HOXA2 (Homo sapiens, UniProt O43364 129-215)
# VAX1 [40] = molecular target: VAX1 (Homo sapiens, UniProt Q5SQQ9 86-172, K157R)
# VAX1 (Homo sapiens, UniProt Q5SQQ9 86-172, K157R), sequence (Q5SQQ9 86-172 K157R): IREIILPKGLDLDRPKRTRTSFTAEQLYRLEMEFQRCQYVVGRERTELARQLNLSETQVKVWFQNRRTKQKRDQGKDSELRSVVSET
# NKX2-5 (Homo sapiens, UniProt P52952 125-210, R139K), sequence (P52952 125-210 R139K): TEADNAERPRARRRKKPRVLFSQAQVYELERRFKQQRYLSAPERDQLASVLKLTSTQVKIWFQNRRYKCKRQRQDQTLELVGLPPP
# NKX2-5 (Homo sapiens, UniProt P52952 125-210), sequence (P52952 125-210): as the sequence (P52952 125-210 R139K) above, with K15R counted along it
# NKX3-2 (Homo sapiens, UniProt P78367 192-278, P234S), sequence (P78367 192-278 P234S): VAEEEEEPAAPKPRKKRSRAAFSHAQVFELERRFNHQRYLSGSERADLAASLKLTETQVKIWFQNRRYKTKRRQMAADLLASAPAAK
# NKX3-2 (Homo sapiens, UniProt P78367 192-278), sequence (P78367 192-278): as the sequence (P78367 192-278 P234S) above, with S43P counted along it
# MSX2 (Homo sapiens, UniProt P35548 130-214, R199I), sequence (P35548 130-214 R199I): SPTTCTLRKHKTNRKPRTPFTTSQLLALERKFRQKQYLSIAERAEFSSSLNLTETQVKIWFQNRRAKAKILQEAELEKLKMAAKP
# MSX2 (Homo sapiens, UniProt P35548 130-214, F161Y), sequence (P35548 130-214 F161Y): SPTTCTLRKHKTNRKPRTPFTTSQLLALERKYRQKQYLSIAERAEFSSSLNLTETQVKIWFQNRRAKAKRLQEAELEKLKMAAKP
# HOXC9 (Homo sapiens, UniProt P31274 178-260, R193K), sequence (P31274 178-260 R193K): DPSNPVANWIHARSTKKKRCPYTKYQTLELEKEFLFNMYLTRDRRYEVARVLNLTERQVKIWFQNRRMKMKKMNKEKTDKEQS
# MSX2 (Homo sapiens, UniProt P35548 130-214), sequence (P35548 130-214): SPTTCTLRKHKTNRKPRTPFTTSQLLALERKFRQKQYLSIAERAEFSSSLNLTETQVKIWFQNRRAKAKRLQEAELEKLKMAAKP
# VAX1 (Homo sapiens, UniProt Q5SQQ9 86-172, T142I), sequence (Q5SQQ9 86-172 T142I): as the sequence (Q5SQQ9 86-172 K157R) above, with T57I, R72K counted along it
# HOXA2 (Homo sapiens, UniProt O43364 129-215, R185K), sequence (O43364 129-215 R185K): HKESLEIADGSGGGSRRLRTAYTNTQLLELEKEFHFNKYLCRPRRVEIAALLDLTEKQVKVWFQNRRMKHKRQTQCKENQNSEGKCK
# HOXC9 (Homo sapiens, UniProt P31274 178-260), sequence (P31274 178-260): as the sequence (P31274 178-260 R193K) above, with K16R counted along it
# HOXC9 (Homo sapiens, UniProt P31274 178-260, K195R), sequence (P31274 178-260 K195R): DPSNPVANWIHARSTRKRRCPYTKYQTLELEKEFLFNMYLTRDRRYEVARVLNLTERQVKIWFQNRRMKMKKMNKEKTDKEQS
# HOXA2 (Homo sapiens, UniProt O43364 129-215), sequence (O43364 129-215): as the sequence (O43364 129-215 R185K) above, with K57R counted along it
# HOXC9 (Homo sapiens, UniProt P31274 178-260, R222W), sequence (P31274 178-260 R222W): as the sequence (P31274 178-260 R193K) above, with K16R, R45W counted along it
# VAX1 (Homo sapiens, UniProt Q5SQQ9 86-172), sequence (Q5SQQ9 86-172): as the sequence (Q5SQQ9 86-172 K157R) above, with R72K counted along it
# HOXA2 (Homo sapiens, UniProt O43364 129-215, Y150S), sequence (O43364 129-215 Y150S): as the sequence (O43364 129-215 R185K) above, with Y22S, K57R counted along it
# HOXA2 (Homo sapiens, UniProt O43364 129-215, R185T), sequence (O43364 129-215 R185T): as the sequence (O43364 129-215 R185K) above, with K57T counted along it
sequence,measurement,setting,value
GCGGCCCA,binding signal,NKX2-5 [1],"8.95 upbm affinity estimate (log intensity, higher = more binding, comparable within an allelic series)"
same,binding signal,SIX6 [2],"8.92 upbm affinity estimate (log intensity, higher = more binding, comparable within an allelic series)"
same,binding signal,SIX6 [3],"8.97 upbm affinity estimate (log intensity, higher = more binding, comparable within an allelic series)"
same,binding signal,SIX6 [4],"8.91 upbm affinity estimate (log intensity, higher = more binding, comparable within an allelic series)"
same,binding signal,SIX6 [5],"9.19 upbm affinity estimate (log intensity, higher = more binding, comparable within an allelic series)"
same,binding signal,SIX6 [6],"8.93 upbm affinity estimate (log intensity, higher = more binding, comparable within an allelic series)"
same,binding signal,SIX6 [7],"8.95 upbm affinity estimate (log intensity, higher = more binding, comparable within an allelic series)"
same,binding signal,SIX6 [8],"8.94 upbm affinity estimate (log intensity, higher = more binding, comparable within an allelic series)"
same,binding signal,SIX6 [9],"8.87 upbm affinity estimate (log intensity, higher = more binding, comparable within an allelic series)"
same,binding signal,SIX6 [10],"8.74 upbm affinity estimate (log intensity, higher = more binding, comparable within an allelic series)"
same,binding signal,SIX6 [11],"8.92 upbm affinity estimate (log intensity, higher = more binding, comparable within an allelic series)"
same,binding signal,SIX6 [12],"8.8 upbm affinity estimate (log intensity, higher = more binding, comparable within an allelic series)"
same,binding signal,SIX6 [13],"8.92 upbm affinity estimate (log intensity, higher = more binding, comparable within an allelic series)"
same,binding signal,SIX6 [14],"8.91 upbm affinity estimate (log intensity, higher = more binding, comparable within an allelic series)"
same,binding signal,NKX2-5 [15],"8.97 upbm affinity estimate (log intensity, higher = more binding, comparable within an allelic series)"
TAAGTACA,binding signal,NKX2-5 [1],"12.4 upbm affinity estimate (log intensity, higher = more binding, comparable within an allelic series)"
same,binding signal,NKX2-4,"12.8 upbm affinity estimate (log intensity, higher = more binding, comparable within an allelic series)"
same,binding signal,NKX2-6 [16],"11.9 upbm affinity estimate (log intensity, higher = more binding, comparable within an allelic series)"
same,binding signal,NKX2-6 [17],"13.3 upbm affinity estimate (log intensity, higher = more binding, comparable within an allelic series)"
same,binding signal,NKX2-6 [18],"10.5 upbm affinity estimate (log intensity, higher = more binding, comparable within an allelic series)"
same,binding signal,NKX3-2 [19],"12.6 upbm affinity estimate (log intensity, higher = more binding, comparable within an allelic series)"
same,binding signal,NKX2-5 [15],"12.4 upbm affinity estimate (log intensity, higher = more binding, comparable within an allelic series)"
same,binding signal,NKX3-2 [20],"12.6 upbm affinity estimate (log intensity, higher = more binding, comparable within an allelic series)"
AGCCCGGG,binding signal,NKX2-5 [1],"8.84 upbm affinity estimate (log intensity, higher = more binding, comparable within an allelic series)"
same,binding signal,HOXC9 [21],"9.48 upbm affinity estimate (log intensity, higher = more binding, comparable within an allelic series)"
same,binding signal,PAX4 [22],"9.12 upbm affinity estimate (log intensity, higher = more binding, comparable within an allelic series)"
same,binding signal,PAX4 [23],"8.95 upbm affinity estimate (log intensity, higher = more binding, comparable within an allelic series)"
same,binding signal,HOXA2 [24],"7.03 upbm affinity estimate (log intensity, higher = more binding, comparable within an allelic series)"
same,binding signal,HOXC9 [25],"9.82 upbm affinity estimate (log intensity, higher = more binding, comparable within an allelic series)"
same,binding signal,MSX2 [26],"9.38 upbm affinity estimate (log intensity, higher = more binding, comparable within an allelic series)"
same,binding signal,PAX4 [27],"9.17 upbm affinity estimate (log intensity, higher = more binding, comparable within an allelic series)"
same,binding signal,HOXC9 [28],"9.63 upbm affinity estimate (log intensity, higher = more binding, comparable within an allelic series)"
same,binding signal,HOXA2 [29],"10.2 upbm affinity estimate (log intensity, higher = more binding, comparable within an allelic series)"
same,binding signal,PAX4 [30],"9.12 upbm affinity estimate (log intensity, higher = more binding, comparable within an allelic series)"
same,binding signal,MSX2 [31],"9.25 upbm affinity estimate (log intensity, higher = more binding, comparable within an allelic series)"
same,binding signal,PAX4 [32],"9.07 upbm affinity estimate (log intensity, higher = more binding, comparable within an allelic series)"
same,binding signal,VAX1 [33],"6.75 upbm affinity estimate (log intensity, higher = more binding, comparable within an allelic series)"
same,binding signal,HOXC9 [34],"9.71 upbm affinity estimate (log intensity, higher = more binding, comparable within an allelic series)"
same,binding signal,MSX2 [35],"9.37 upbm affinity estimate (log intensity, higher = more binding, comparable within an allelic series)"
same,binding signal,VAX1 [36],"6.9 upbm affinity estimate (log intensity, higher = more binding, comparable within an allelic series)"
same,binding signal,PAX4 [37],"9.13 upbm affinity estimate (log intensity, higher = more binding, comparable within an allelic series)"
same,binding signal,HOXA2 [38],"10.4 upbm affinity estimate (log intensity, higher = more binding, comparable within an allelic series)"
same,binding signal,NKX3-2 [19],"10.4 upbm affinity estimate (log intensity, higher = more binding, comparable within an allelic series)"
same,binding signal,HOXA2 [39],"7.06 upbm affinity estimate (log intensity, higher = more binding, comparable within an allelic series)"
same,binding signal,VAX1 [40],"6.72 upbm affinity estimate (log intensity, higher = more binding, comparable within an allelic series)"
same,binding signal,NKX2-5 [15],"8.8 upbm affinity estimate (log intensity, higher = more binding, comparable within an allelic series)"
same,binding signal,NKX3-2 [20],"10.3 upbm affinity estimate (log intensity, higher = more binding, comparable within an allelic series)"
